The source made the active and inactive calls. Unless noted, no rule for the calls is given here.
Assays:
[1] = resazurin metabolic signal in HepG2 cells – cell-based, resazurin fluorescence, 24 h, PK04 Diversity Set, profiling panel (AID 1172); details: HepG2 viability, higher = more signal; also: test concentration not given here
[2] = budding yeast growth changes without added modifier – OD600, strain BY4716, 24 h, basal condition, primary screen (AID 1173); details: S. cerevisiae BY4716 growth, OD600, 24 h; higher = more signal, called active from +8 up or from −8 down
[3] = viability profiling in MM1S myeloma cells – cell-based, resazurin fluorescence, basal, 24 h, PK04 Diversity Set, profiling panel (AID 1174); details: higher = more signal, called active from +8 up or from −8 down;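 also: MM1S multiple myeloma cell line; test concentration not given here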
[4] = molecular target: Dihydroorotate dehydrogenase (quinone), mitochondrial (Plasmodium falciparum (isolate 3D7)) (UniProt Q08210); assay: inhibition of P. falciparum DHODH – biochemical, C-terminal His tag, absorbance 600 nm, primary screen (AID 1175); details: PfDHODH enzyme, DCIP absorbance 600 nm; higher = more signal, called active from +8 up or from −8 down;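 also: recombinant parasite enzyme with a five histidine tag at its C terminus; test concentration not given here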
[5] = inhibition of PAO1 biofilm formation – strain PAO1, LB-PBS medium, absorbance 600 nm, primary screen (AID 1176); also: test concentration not given here; details: P. aeruginosa PAO1 growth/biofilm, A600, 12 h; higher = more signal
[6] = growth modulation of vineyard yeast isolate – strain RM11-1a, OD600, basal, 24 h, primary screen (AID 1177);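 also: cultures grown under basal conditions with no added stressor; test concentration not given here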; details: S. cerevisiae RM11-1a growth, OD600, 24 h; higher = more signal, called active from +8 up or from −8 down
[7] = growth of efflux-deficient E. coli DRC39 – strain DRC39, OD650, 24 h, E. coli filamentation inducers, primary screen (AID 1178);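 also: growth measured as culture turbidity by optical density at 650 nm; test concentration not given here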; details: E. coli DRC39 acrAB, higher = more signal, called active from +8 up or from −8 down
[8] = growth of efflux-deficient E. coli DRC39 – strain DRC39, OD650, 48 h, E. coli filamentation inducers, primary screen (AID 1179);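 also: screen aims at cell division blockers that make cells filament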; details: E. coli DRC39 delta-acrAB growth, higher = more signal, called active from +8 up or from −8 down
[9] = viability profiling in RPMI8226 myeloma cells – cell-based, resazurin fluorescence, basal, 24 h, PK04 Diversity Set, profiling panel (AID 1180); details: higher = more signal;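 also: RPMI8826 multiple myeloma cell line at 5000 cells per well; test concentration not given here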
[10] = molecular target: E3 ubiquitin-protein ligase XIAP (Homo sapiens) (UniProt P98170); assay: small molecules binding XIAP protein – biophysical, small-molecule microarray, fluorescence 635 nm, primary screen (AID 1181); details: higher = more signal;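 also: score merges 667 nm emission and signal to noise over triplicate slides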
Chain of E3 ubiquitin-protein ligase XIAP (Homo sapiens) (P98170 whole entry, looked up): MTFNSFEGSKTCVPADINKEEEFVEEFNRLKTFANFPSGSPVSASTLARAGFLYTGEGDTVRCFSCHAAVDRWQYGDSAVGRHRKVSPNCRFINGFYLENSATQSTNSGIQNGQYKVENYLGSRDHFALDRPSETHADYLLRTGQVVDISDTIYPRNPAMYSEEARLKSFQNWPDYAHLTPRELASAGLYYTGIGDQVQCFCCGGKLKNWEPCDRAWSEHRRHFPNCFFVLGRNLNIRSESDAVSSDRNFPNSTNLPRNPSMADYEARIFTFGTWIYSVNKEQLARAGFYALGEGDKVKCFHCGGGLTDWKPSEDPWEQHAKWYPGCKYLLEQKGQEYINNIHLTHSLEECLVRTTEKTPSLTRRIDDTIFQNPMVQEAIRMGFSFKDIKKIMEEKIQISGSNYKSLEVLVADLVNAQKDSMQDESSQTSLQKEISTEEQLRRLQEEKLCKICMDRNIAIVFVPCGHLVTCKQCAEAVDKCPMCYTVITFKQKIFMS

Chain of Dihydroorotate dehydrogenase (quinone), mitochondrial (Plasmodium falciparum (isolate 3D7)) (Q08210 whole entry, looked up): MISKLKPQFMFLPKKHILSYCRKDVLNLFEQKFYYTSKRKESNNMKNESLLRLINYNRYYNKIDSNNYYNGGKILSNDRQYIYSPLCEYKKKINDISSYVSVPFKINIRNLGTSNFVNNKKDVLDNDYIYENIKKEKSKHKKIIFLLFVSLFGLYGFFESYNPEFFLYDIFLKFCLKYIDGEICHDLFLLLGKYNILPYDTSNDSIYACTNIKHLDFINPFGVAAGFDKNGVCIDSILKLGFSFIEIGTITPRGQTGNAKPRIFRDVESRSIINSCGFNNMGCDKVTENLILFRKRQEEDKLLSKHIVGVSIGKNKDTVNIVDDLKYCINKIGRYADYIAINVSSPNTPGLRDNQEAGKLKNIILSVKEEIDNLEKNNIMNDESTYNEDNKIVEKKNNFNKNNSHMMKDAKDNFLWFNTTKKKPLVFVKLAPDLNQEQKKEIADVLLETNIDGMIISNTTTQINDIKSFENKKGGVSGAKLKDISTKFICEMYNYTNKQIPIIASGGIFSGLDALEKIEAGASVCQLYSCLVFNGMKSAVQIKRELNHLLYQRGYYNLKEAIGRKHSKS

COC(=O)c1c(CC[C@@H](CO)NC(=O)N2CCC[C@H]2Cn2cc(-c3ccccn3)nn2)oc(C(C)=O)c1C(=O)OC
z-score [1]: 0.422
z-score [2]: -0.835 (inactive)
z-score [3]: 0.608 (inactive)
composite z-score [4]: -0.492 (inactive)
z-score [5]: -0.252 (inactive)
z-score [6]: -1.19 (inactive)
z-score [7]: 1.28 (inactive)
z-score [8]: 0.835 (inactive)
z-score [9]: 0.426
composite z-score [10]: -0.0351

O=C1NC(=O)C2C1C=CC(C(O)c1cccc3ccccc13)N2Nc1ccccn1 (stereo not given)
z-score [1]: -0.692
z-score [2]: 0.268 (inactive)
z-score [3]: -1.74 (inactive)
composite z-score [4]: 0.305 (inactive)
z-score [5]: 0.226 (inactive)
z-score [6]: 0.798 (inactive)
z-score [7]: -0.334 (inactive)
z-score [8]: 0.638 (inactive)
z-score [9]: -0.94
composite z-score [10]: 0.276

C=CCOC(=O)[C@@H]1[C@H]2C(=O)O[C@H](c3ccccc3)[C@H](c3ccccc3)N2[C@H](c2ccc(OCCOC(=O)[C@@H]3C[C@@H]4C(=O)N5CCC[C@H]5C(=O)N4[C@@H]3c3ccc(O)cc3)cc2)[C@@]12C(=O)Nc1ccc(I)cc12
z-score [1]: 0.339
z-score [2]: 0.155 (inactive)
z-score [3]: -0.446 (inactive)
composite z-score [4]: -0.326 (inactive)
z-score [5]: 2.65 (inactive)
z-score [6]: -0.468 (inactive)
z-score [7]: 0.65 (inactive)
z-score [8]: 1.72 (inactive)
z-score [9]: 1.28
composite z-score [10]: -0.059

COc1ccc([Si](C)(C)[C@H]2[C@H](CCO)O[C@@]3(C(=O)N(C)c4c(Br)cc(C)cc43)[C@@H]2C)cc1
z-score [1]: -6.47
z-score [2]: 0.0436 (inactive)
z-score [3]: -9.16 (active)
composite z-score [4]: 1.13 (inactive)
z-score [5]: 0.814 (inactive)
z-score [6]: 3.93 (inactive)
z-score [7]: -0.185 (inactive)
z-score [8]: -1.4 (inactive)
z-score [9]: -6.31
composite z-score [10]: 0.184

COc1ccc(C(=O)Nc2ccc(CN3C(=O)[C@@]4(O[C@@H](CCn5cc([C@H](O)c6ccccc6)nn5)[C@H]([Si](C)(C)c5ccc(OC)cc5)[C@H]4C)c4ccccc43)cc2)cc1
z-score [1]: -1.44
z-score [2]: -0.91 (inactive)
z-score [3]: -3.18 (inactive)
composite z-score [4]: -0.441 (inactive)
z-score [5]: 1.04 (inactive)
z-score [6]: 1.57 (inactive)
z-score [7]: 0.245 (inactive)
z-score [8]: 0.195 (inactive)
z-score [9]: -3.11
composite z-score [10]: -0.16

COCCOC(=O)N1C(=O)[C@@]2(c3ccccc31)[C@H](c1ccccc1OCCO)N1[C@H](c3ccccc3)[C@H](c3ccccc3)OC(=O)[C@H]1[C@@H]2C(=O)Nc1nc2ccccc2s1
z-score [1]: 0.487
z-score [2]: 1.33 (inactive)
z-score [3]: -0.442 (inactive)
composite z-score [4]: 0.662 (inactive)
z-score [5]: 2.76 (inactive)
z-score [6]: 2.22 (inactive)
z-score [7]: 0.931 (inactive)
z-score [8]: 1.74 (inactive)
z-score [9]: 0.0081
composite z-score [10]: 0.0623

NC(=O)[C@@H]1[C@H]2C(=O)O[C@H](c3ccccc3)[C@H](c3ccccc3)N2[C@H](c2ccc(O)cc2)[C@@]12C(=O)Nc1ccc(C#CC3(O)CCCCCC3)cc12
z-score [1]: -0.0265
z-score [2]: -1.32 (inactive)
z-score [3]: 0.475 (inactive)
composite z-score [4]: -0.387 (inactive)
z-score [5]: 0.654 (inactive)
z-score [6]: 0.591 (inactive)
z-score [7]: -0.84 (inactive)
z-score [8]: -0.184 (inactive)
z-score [9]: -0.49
composite z-score [10]: -0.113

CN1C(=O)C2C=CC(C(O)c3ccccc3)N(Nc3ccccc3)C2C1=O (stereo not given)
z-score [1]: -1.05
z-score [2]: -0.506 (inactive)
z-score [3]: -1.83 (inactive)
composite z-score [4]: 0.0323 (inactive)
z-score [5]: 1.67 (inactive)
z-score [6]: 0.166 (inactive)
z-score [7]: -1.17 (inactive)
z-score [8]: -1.29 (inactive)
z-score [9]: -1.52
composite z-score [10]: 0.0651

O=C1OCCC/C=C\[C@H]2OC34C=CCN(CCN5CCOCC5)C(=O)[C@H]3N(CCCO)C(=O)[C@@H]4C12 (stereo not given in full)
z-score [1]: -0.0764
z-score [2]: -0.314 (inactive)
z-score [3]: -0.146 (inactive)
composite z-score [4]: -0.053 (inactive)
z-score [5]: -0.525 (inactive)
z-score [6]: -1.22 (inactive)
z-score [7]: -0.0395 (inactive)
z-score [8]: -0.125 (inactive)
z-score [9]: 0.125
composite z-score [10]: 0.138

C=CCN1C(=O)[C@]2(O[C@H](CCO)[C@@H]([Si](C)(C)c3ccc(OC)cc3)[C@@H]2C)c2cc(N3C(=O)c4cccc5cccc3c45)ccc21
z-score [1]: -5.43
z-score [2]: 1.7 (inactive)
z-score [3]: -8.43 (active)
composite z-score [4]: 1.72 (inactive)
z-score [5]: 0.662 (inactive)
z-score [6]: 6.52 (inactive)
z-score [7]: 2.21 (inactive)
z-score [8]: 1.44 (inactive)
z-score [9]: -6.23
composite z-score [10]: 0.0374

C=C(CCCC)C(=O)CC[C@H](OC(=O)c1cccnc1)c1ccccc1OCCO
z-score [1]: 0.619
z-score [2]: -0.716 (inactive)
z-score [3]: -2.19 (inactive)
composite z-score [4]: -0.363 (inactive)
z-score [5]: -0.317 (inactive)
z-score [6]: -1.61 (inactive)
z-score [7]: 0.836 (inactive)
z-score [8]: -0.0762 (inactive)
z-score [9]: -2.29
composite z-score [10]: 0.0374

C=C(/C(=C/C[C@@H](OC(C)=O)c1ccc(OCCO)cc1)c1cnc2ccccc2c1)C(C)C
z-score [1]: 1.22
z-score [2]: -2.05 (inactive)
z-score [3]: -0.318 (inactive)
composite z-score [4]: -7.29 (inactive)
z-score [5]: -0.165 (inactive)
z-score [6]: -1.87 (inactive)
z-score [7]: 1.58 (inactive)
z-score [8]: 0.79 (inactive)
z-score [9]: 1.05
composite z-score [10]: 0.287

Cc1ccc(S[C@]2(C(=O)NCC(F)(F)F)CC(=O)N(C(C)C)[C@@H]2c2ccc(CO)cc2I)cc1
z-score [1]: -0.185
z-score [2]: -1.52 (inactive)
z-score [3]: -0.881 (inactive)
composite z-score [4]: 0.436 (inactive)
z-score [5]: 0.786 (inactive)
z-score [6]: 0.701 (inactive)
z-score [7]: 0.0212 (inactive)
z-score [8]: -0.105 (inactive)
z-score [9]: -2.05
composite z-score [10]: -0.0013

— PubChem BioAssay
